Shown are actives, neighbours in structure and some others; about 0.95% of the full set was active somewhere.
Tb PYK inh – qHTS of Trypanosoma Brucei Inhibitors; pyruvate kinase (Trypanosoma brucei), Q57TT1; TbPYK enzyme, Kinase-Glo Plus ATP luminescence, 45 min; Potency, µM (series often up to 76.8 µM), hits mostly inhibitors; 0.12% of 410,000 active; also: nearly all actives have a fitted effect of over 50% in size
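Screened from lowest to highest concentration, compounds were pinned into TbPYK/substrate mixtures, and ADP (130 uM final) was added. Plates sat at room temperature for 45 min prior to Kinase-Glo Plus detection by luminescence.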
Giardia FBPA inh-1 – qHTS Assay for Inhibitors of Fructose-1,6-bisphosphate Aldolase from Giardia Lamblia; A8B2U2; purified Giardia FBPA; Potency, µM (highest dose often 59.6 µM), most hits filed as inhibitors; 0.71% of 290,000 active; AID 2451, 2010; also: nearly all actives have a fitted effect of over 55% in size
Target sequence (A8B2U2 whole entry, looked up): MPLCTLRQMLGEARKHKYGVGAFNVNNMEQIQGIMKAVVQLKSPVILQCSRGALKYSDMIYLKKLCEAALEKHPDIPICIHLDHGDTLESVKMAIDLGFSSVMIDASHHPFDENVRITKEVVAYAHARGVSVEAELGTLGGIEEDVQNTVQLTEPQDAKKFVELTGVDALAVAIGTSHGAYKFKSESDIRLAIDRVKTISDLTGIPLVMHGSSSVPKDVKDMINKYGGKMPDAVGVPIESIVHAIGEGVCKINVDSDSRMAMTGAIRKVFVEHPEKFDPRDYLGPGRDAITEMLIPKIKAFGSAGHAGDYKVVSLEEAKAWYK
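Giardia FBPA (40 nM reagent) was preincubated 10 min at RT with compound (up to 57.5 uM final), then substrate plus GAPDH/TPI/NAD/arsenate coupling system with diaphorase/resazurin was added; resorufin fluorescence (525/598 nm) was read after 20 min.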
RE007 growth inh – qHTS Assay for Inhibitors of the HIV-1 protein Vpr | S. pombe RE007 Vpr strain, BacTiter-Glo ATP luminescence, 24 h | Potency, µM (titrated, usually from 92.2 µM), hits mostly inhibitors | 0.21% of 360,000 active | AID 651644, 2012; active = well fitted falling curve with a large enough effect; inconclusive = small, poorly fitted or top-dose-only effect; inactive = no such curve, though single readings can be large or run the other way; also: nearly all actives have a fitted effect of over 50% in size
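Fission yeast RE007 carrying one integrated HIV-1 vpr copy, seeded at OD 0.01 in PMG+AL medium with 23 nL pinned compound. Grown 24 h at 30 degrees; viability read by BacTiter-Glo luminescence after 5 min.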
LmPK inhibitor – qHTS Assay for Inhibitors of Leishmania Mexicana Pyruvate Kinase (LmPK); purified LmPK, Kinase-Glo ATP luminescence, 1 h; Q27686; Potency, µM (series often up to 57.5 µM), hits mostly inhibitors; 0.37% of 290,000 active; AID 1721, 2009
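ATP generated from ADP (0.1 mM) and PEP (0.5 mM) by 0.1 nM LmPK over 1 h at room temperature (pH 7.2 imidazole buffer) was detected by coupled luciferase luminescence. Values were normalized to uninhibited and no-enzyme wells.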
Giardia growth – qHTS Assay for Inhibitors of Fructose-1,6-bisphosphate Aldolase from Giardia Lamblia: Giardia lamblia growth inhibition | shares compounds with Giardia FBPA inh-1 | Giardia lamblia trophozoite growth inhibition | Potency, µM (top dose mostly 57.5 µM), most hits filed as inhibitors | 5% of 1,500 active;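 also: trophozoites exposed to compound for 48 h at 37 °C; nearly all actives have a fitted effect of over 70% in size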
Mammal cell tox – qHTS Assay for Inhibitors of Fructose-1,6-bisphosphate Aldolase from Giardia Lamblia: Mammalian cellular toxicity; AID 2786, 2010; shares compounds with Giardia FBPA inh-1; Potency, µM (titrated, usually from 57.5 µM), most hits filed as inhibitors; mammalian cell viability counter-screen, qHTS; 4% of 1,500 active;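 also: Chinese hamster ovary cells used as mammalian cytotoxicity surrogate; viability measured as cellular ATP by luminescence; compound exposure lasted 48 h before reading; nearly all actives have a fitted effect of over 60% in size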
Giardia FBPA inh-2 – qHTS Assay for Inhibitors of Fructose-1,6-bisphosphate Aldolase from Giardia Lamblia: Primary screen confirmation | Potency, µM (highest dose often 57.5 µM), hits mostly inhibitors | shares compounds with Giardia FBPA inh-1 | 5% of 1,500 active | purified Giardia aldolase enzyme activity, qHTS; also: nearly all actives have a fitted effect of over 45% in size
Rabbit aldolase – qHTS Assay for Inhibitors of Fructose-1,6-bisphosphate Aldolase from Giardia Lamblia: Rabbit FBPA Selectivity. shares compounds with Giardia FBPA inh-1. Rabbit muscle FBPA enzyme inhibition, selectivity counter-screen. Potency, µM (doses to about 57.5 µM), usual class: inhibitors. 4% of 1,500 active; also: nearly all actives have a fitted effect of over 60% in size
Target sequence (P00883 whole entry, looked up): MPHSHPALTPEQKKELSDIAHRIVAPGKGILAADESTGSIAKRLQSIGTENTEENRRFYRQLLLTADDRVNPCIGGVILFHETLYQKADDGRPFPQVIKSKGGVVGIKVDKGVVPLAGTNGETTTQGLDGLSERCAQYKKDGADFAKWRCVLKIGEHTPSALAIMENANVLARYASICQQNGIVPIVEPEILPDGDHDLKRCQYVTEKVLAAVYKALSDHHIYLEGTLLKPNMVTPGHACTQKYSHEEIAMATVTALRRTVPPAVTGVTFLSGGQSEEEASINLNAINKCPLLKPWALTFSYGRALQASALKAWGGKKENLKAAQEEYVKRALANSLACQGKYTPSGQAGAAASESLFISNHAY
GAPDH coupling – qHTS Assay for Inhibitors of Fructose-1,6-bisphosphate Aldolase from Giardia Lamblia: Coupling assay counterscreen confirmation | shares compounds with Giardia FBPA inh-1 | GAPDH coupling enzyme counterscreen, biochemical, qHTS | Potency, µM (series often up to 57.5 µM), actives largely listed as inhibitors | 6% of 1,500 active | AID 2795, 2010; also: nearly all actives have a fitted effect of over 55% in size
A number is an active result; . = inactive; ? = inconclusive; / = not tested or not shown; [ ] = dose if it differs, or a comment. Unless noted, calls follow the shape of the dose curve; as a rule, active = well fitted curve in the direction sought with a large enough effect; inconclusive = small, poorly fitted or top-dose-only effect, or another doubt; inactive = no such curve, though single readings can be large; an effect the other way counts as inactive or inconclusive.

SMILES	Tb PYK inh	Giardia FBPA inh-1	RE007 growth inh	LmPK inhibitor	Giardia growth	Mammal cell tox	Giardia FBPA inh-2	Rabbit aldolase	GAPDH coupling
CC(=O)NC1C(=O)SC1(C)C (stereo unspecified)	/	16µM	/	.	.	.	.	.	.
CCCCN(C1CCS(=O)(=O)C1)S(=O)(=O)c1cc(C)ccc1C (stereo unspecified)	.	/	.	/	/	/	/	/	/
COc1ccccc1NC(=S)N(Cc1ccc(C)cc1)Cc1ccccn1	.	18µM	.	.	.	.	.	.	.
Cc1nc(NC(=S)NC(=O)c2ccco2)sc1C(=O)N(C)C	.	10µM	.	.	.	.	.	.	.
C/C(=N\NC(=S)Nc1cccc(C)c1)c1ccco1	.	.	.	.	/	/	/	/	/
O=C(O)c1cccc(-n2c(-c3cnccn3)n[nH]c2=S)c1	.	20µM	.	.	.[10.4 µM]	.	.	.	.
CCNc1ncc2nc(CCc3ccccc3)c(=O)n(Cc3cccc(OC)c3)c2n1	/	.	/	/	/	/	/	/	/
CCCS(=O)(=O)N1CCN(Cc2ccncc2)CC1	.	.	.	.	/	/	/	/	/
O=C1C(=O)c2ccccc2-c2ccccc21	.	0.141µM	?	.	12.6µM	20µM	1.12µM	0.891µM	1.12µM
COc1ccc2cc3cc(C(=O)NCCN4CCc5ccccc5C4)oc3nc2c1	.	18µM	?	.	.	.	.	.	.
C=CCn1c(-c2ccccc2)n[nH]c1=S	?	.	?	.	/	/	/	/	/
Cc1c(C)n2c(SCC(=O)N3CCCCC3)nnc2[nH]c1=O	.	/	.	/	/	/	/	/	/
COc1ccc(NC(=O)c2cc(-c3sc(NC(=O)c4ccccc4)nc3C)n(-c3ccc(Br)cc3)n2)cc1	/	/	.	/	/	/	/	/	/
Clc1cccc(OCCn2ccnc2)c1	.	35µM	.	.	?	.	.	.	.
COc1ccccc1C(=O)NCC(=O)NNc1ncnc(N)c1[N+](=O)[O-]	/	?	/	.	/	/	/	/	/
O=C(c1ccccc1-c1ncc[nH]1)N1CCCC(Nc2ccc(F)cc2)C1 (stereo unspecified)	.	/	.	.	/	/	/	/	/
O=C(NC(=S)Nc1ccc2oc(=O)ccc2c1)c1cccc(F)c1	.	?	.	.	/	/	/	/	/
Nc1ncnc(NNC(=O)CNC(=O)c2c(F)cccc2Cl)c1[N+](=O)[O-]	.	16µM	.	.	.	.	.	.	.
CCC(C)[C@H](NC(=O)[C@@H]1Cc2ccccc2CN1)C(=O)NCc1ccc(OC)cc1 (stereo partly specified)	.	14µM	.	.	.	.	.	.	.
COc1ccc2cc3cc(C(=O)NCCN4CCc5ccccc5C4)sc3nc2c1	.	16µM	.	.	.[10.4 µM]	.	.	.	.
COc1ccc(CCn2c(NN=C3CCCCC3)nc3c2c(=O)[nH]c(=O)n3C)cc1	.	4.46µM	.	.	.[10.4 µM]	.	5.62µM	?	7.94µM
Cn1c(=O)cc(C(=O)N/N=C/c2ccc(F)cc2)[nH]c1=O	.	16µM	.	.	.	.	.	.	.
O=C(COc1ccc(Cl)cc1)N1CCN(Cc2ccc([N+](=O)[O-])cc2)CC1	.	22µM	.	.	.[10.4 µM]	.	.	.	.
C[N+](C)(CCCOc1ccccc1)c1ccccc1	/	.	/	/	/	/	/	/	/
O=C(O)c1ccccc1C(=O)O	.	/	.	/	/	/	/	/	/
SMILES	Tb PYK inh	Giardia FBPA inh-1	RE007 growth inh	LmPK inhibitor	Giardia growth	Mammal cell tox	Giardia FBPA inh-2	Rabbit aldolase	GAPDH coupling
Cc1cccc(C)c1OCCCn1ccnc1	.	22µM	.	.	.	.	.	.	.
CCn1c(=O)c(C(=O)CN(C)Cc2ccc(F)cc2)c(N)n(Cc2ccccc2)c1=O	.	.	.	.	/	/	/	/	/
Cc1cc(C)c(OCCCn2ccnc2)c(C)c1	.	?	.	.	/	/	/	/	/
Cc1ccc2c(c1)C1CN(C)CCC1N2C(=S)NC(=O)c1ccc(Br)cc1 (stereo unspecified)	.	16µM	.	.	8.9µM	.	.	.	.
COc1ccc(NC(=O)C(Cc2ccccc2)NS(=O)(=O)c2ccc3c(c2)oc(=O)n3C)c(OC)c1 (stereo unspecified)	.	/	/	/	/	/	/	/	/
Cc1cc(C)n2c(=S)[nH]nc2n1	10µM	2.2µM	.	.	.	.	.	?	.
CC1=NN(c2ccccc2)C(=O)C1N=Nc1ccccc1 (stereo unspecified)	.	?	.	.	/	/	/	/	/
COc1cccc(/C=C/C(=O)Nc2ccc(OC)nc2)c1	.	22µM	.	.	?	.	.	.	.
Cc1n[nH]c(=S)n(NC(=O)/C=C/C(=O)Nn2c(=S)[nH]nc(C)c2=O)c1=O	.	.	.	.	/	/	/	/	/
Cc1ccccc1Cn1c(=O)n(CCCCC(=O)NCc2ccccc2Cl)c(=O)c2ccccc21	.	/	/	/	/	/	/	/	/
Cc1cc(NC(=O)c2cccs2)n(-c2nc3ccccc3[nH]2)n1	.	.	.	.	/	/	/	/	/
CCOc1ccc(C(=O)NCCC(=O)N2CCC3(CC2)NCCc2[nH]cnc23)cc1	.	/	.	.	/	/	/	/	/
COc1ccc(COC(=O)C2=C(C)NC(=O)NC2c2cc(Br)c(O)c(OC)c2)cc1 (stereo unspecified)	.	.	.	.	/	/	/	/	/
C[C@H](Cc1ccccc1)Nc1ncnc2c1ncn2[C@@H]1O[C@H](CO)[C@H](O)[C@H]1O	/	.	/	/	/	/	/	/	/
O=C(O)COc1ccccc1C(Nc1ccccn1)c1cc(Cl)c2cccnc2c1O (stereo unspecified)	.	?	.	.	/	/	/	/	/
O=S(=O)(c1ccccc1C(F)(F)F)N1CCN(CC(O)COc2ccccc2F)CC1 (stereo unspecified)	.	?	.	.	/	/	/	/	/
CC(=O)N/C(=C/c1ccc(OS(=O)(=O)c2ccc(C)cc2)cc1)C(=O)NCCCO	.	.	.	.	/	/	/	/	/
O=C(NCCO)c1cc2ccccc2cc1O	.	2µM	.	.	.	.	?	?	?
O=C(COc1ccc(Cl)cc1Br)Nc1ccncc1	.	.	.	.	/	/	/	/	/
C=C(C(C)=O)C(O)c1ccco1 (stereo unspecified)	/	.	/	/	/	/	/	/	/
O=C(O)c1[nH]c(=O)[nH]c(=O)c1F	.	20µM	.	.	.	.	.	.	.
COc1c(NC=O)c2c(c([N+](=O)[O-])c1OC)C(=O)OC2	.	/	.	/	/	/	/	/	/
COc1cc(NCc2ccccc2O)c2ncccc2c1	.	.	.	.	/	/	/	/	/
Cc1ccc(/C(=N/Nc2ncnc3ccccc23)C(=O)O)cc1	.	14.1µM	.	.	.	.	.	.	.
